# Assay results from PubChem BioAssay AID1851 (National Center for Advancing Translational Sciences (NCATS), 2009).
# The whole screen tested about 16,000 compounds, of which about 5,800 (36%) were called active. Inconclusive results (about 23%) are left out. The list shows a part of the results. Values without a mark were called inactive. The call rests on the fitted dose curve; in most records, active means well fitted curve in the direction sought with a large enough effect; inconclusive means small, poorly fitted or top-dose-only effect, or effect the other way; inactive means no such curve, though single readings can be large or run the other way.
# Molecular target: Cytochrome P450 2C19 (Homo sapiens) (UniProt P33261)
# Sequence (P33261 whole entry, looked up): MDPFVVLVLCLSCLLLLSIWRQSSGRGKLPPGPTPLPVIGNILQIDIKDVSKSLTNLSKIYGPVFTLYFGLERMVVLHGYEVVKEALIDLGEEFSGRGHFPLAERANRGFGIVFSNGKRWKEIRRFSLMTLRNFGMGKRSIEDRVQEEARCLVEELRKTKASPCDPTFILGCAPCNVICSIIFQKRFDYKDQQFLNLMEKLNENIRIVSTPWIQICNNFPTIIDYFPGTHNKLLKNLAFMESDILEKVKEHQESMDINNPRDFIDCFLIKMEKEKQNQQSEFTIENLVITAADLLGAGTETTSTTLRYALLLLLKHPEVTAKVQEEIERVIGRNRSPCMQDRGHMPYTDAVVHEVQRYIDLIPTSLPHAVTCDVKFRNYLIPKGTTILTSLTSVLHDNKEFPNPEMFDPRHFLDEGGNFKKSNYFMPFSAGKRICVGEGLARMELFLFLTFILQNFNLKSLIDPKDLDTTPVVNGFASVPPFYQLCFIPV
# Test: Cytochrome panel assay with activity outcomes
# Settings: recombinant CYP, pro-luciferin dealkylation, luminescence, p450-cyp2c19; series mostly up to 57.1 µM
# On the % scale 0 is the no-effect control and ±100 the full control effect.
Compound,AC50,"activity, negative = inhibition"
COc1cc(/C=N/O)cc(Br)c1OCc1cccc(Cl)c1,2 µM (active),–
CNC(=O)NC(=S)NC(=O)c1ccc(OC)cc1,14.1 µM (active),–
Oc1cc(O)c2c(c1)O[C@H](c1ccc(O)c(O)c1)[C@@H](O)[C@@H]2c1c(O)cc(O)c2c1O[C@@H](c1ccc(O)c(O)c1)[C@H](O)C2,–,-23.6% [at 11.4 µM]
FC(F)(F)c1ccccc1-c1nccc(NCc2ccccc2)n1,6.31 µM (active),–
Clc1ccc(CC[C@H](Cn2ccnc2)Sc2c(Cl)cccc2Cl)cc1,0.00251 µM (active),–
Cc1cc(C)cc(-n2c(C)cc(C=C(C#N)C#N)c2C)c1,5.62 µM (active),–
COc1cc(C)cc2c(-c3c(O)cc(O)c4c3C[C@H](C)N[C@@H]4C)cc(-c3cc(-c4c(O)cc(O)c5c4C[C@H](C)N[C@@H]5C)c4cc(C)cc(OC)c4c3O)c(O)c12,–,-31.6% [at 11.4 µM]
CCOC(=O)c1nn(-c2ccccc2)c(-c2ccccc2)c1C(=O)c1ccccc1,10 µM (active),–
CC1=NN(c2ccc(C)cc2C)C(=O)C1C(c1ccccc1)C1C(=O)N(c2ccc(C)cc2C)N=C1C (configuration not stated),4.47 µM (active),–
O=Nc1ccc(NOC(=O)c2ccc(Br)cc2)cc1,inactive,–
CC(=O)O[C@]12CC[N@+]3(C)CCCC[C@@H]3[C-]1Nc1ccccc12,–,34.8% [at 11.4 µM]
COCCn1c(=O)c(-c2cn(C)c3ccccc23)nc2cnc(Oc3cccc(Cl)c3)nc21,inactive,–
COc1ccc2[nH]cc(CCNc3cc(-c4ccccc4C)ncn3)c2c1,7.94 µM (active),–
COc1cc2nc(N3CCN(C(=O)[C@@H]4CCCO4)CC3)nc(N)c2cc1OC,inactive,–
Cc1ccc(C(=O)N2CCN(c3ccc(C(F)(F)F)cn3)CC2)cc1,25.1 µM (active),–
CCOC(=O)Cn1c(CN(Cc2ccccc2)Cc2ccccc2)nc2c1c(=O)[nH]c(=O)n2C,15.8 µM (active),–
COc1ncc2nc(-c3cccs3)c(=O)n(Cc3ccc(F)cc3)c2n1,inactive,–
COc1ccc(/C=C(/C(=O)Nc2ccccc2C(=O)NC(C)C)c2ccccc2)cc1,15.8 µM (active),–
COc1ccc(C(=O)NNC(=O)CSc2nnc(COc3ccc4ccccc4c3)n2C)cc1,inactive,–
CNCCCC1c2ccccc2C=Cc2ccccc21,inactive,–
Cc1ccc(N=C/C(C(=O)C(F)(F)F)=C(\O)c2cccs2)cc1,3.16 µM (active),–
CCOC(=O)c1sc2nc3c(cc2c1N)COC(C)(CC)C3 (configuration not stated),25.1 µM (active),–
Cc1ccc(C2C(C(=O)c3ccco3)=C(O)C(=O)N2c2nnc(C)s2)cc1 (configuration not stated),inactive,–
C[C@@H](CN1CCC(Cc2ccccc2)CC1)[C@H](O)c1ccc(O)cc1,inactive,–
COCCNc1ncnc2ccc(-c3ccccc3CN(C)C)cc12,inactive,–

Compound,AC50,"activity, negative = inhibition"
CC(=O)Nc1ccc([N+](=O)[O-])cn1,inactive,–
CCN(CC)CCOc1ccc(/C(=C(\Cl)c2ccccc2)c2ccccc2)cc1,–,-31.9% [at 25.6 µM]
CCC[C@H](Sc1nc(N)nc2nc[nH]c12)C(=O)O,–,25% [at 11.4 µM]
CCCCNc1c(C(=O)OCC)c(C)nc2c1cnn2CC,inactive,–
N#C/C(=C\N1CCNC1=S)C(=O)c1ccc2ccccc2c1,–,-10.2% [at 11.4 µM]
CCOc1ccc(OCC)c(-c2c(=O)n(OCc3ccc(C(C)(C)C)cc3)c3ccccc3[n+]2[O-])c1,1.58 µM (active),–
COc1cc(/C=N/NC(=O)c2cccs2)ccc1OCc1ccccc1,1.41 µM (active),–
CCOC(=O)c1c(C)nc2sc3c(=O)n(-c4ccc(C)cc4)cnc3c2c1-c1ccc(OC)cc1,1.26 µM (active),–
COc1ccc2[nH]cc(CCNc3ccnc(-c4ccoc4)n3)c2c1,0.501 µM (active),–
COc1cccc(/C=N/n2c(=S)n(C)c3cc(C)c(C)cc32)c1OC,2.24 µM (active),–
Cc1ncc([N+](=O)[O-])n1CC(C)O (configuration not stated),inactive,–
CCN(CC)C[C@@H](O)c1ccc2ccc3ccccc3c2c1,–,-3.19% [at 11.4 µM]
C[C@@](N)(Cc1ccc(O)c(O)c1)C(=O)O,inactive,–
O=C(O)c1cccc(CN2CCCCC2)c1,–,9.75% [at 11.4 µM]
CC(c1ccc(Cl)cc1)n1c(-c2ccc3ccccc3n2)n[nH]c1=S (configuration not stated),0.447 µM (active),–
COc1ccc(Nc2ncc3nc(-c4cccs4)c(=O)n(Cc4cccc(OC)c4)c3n2)cc1,inactive,–
COc1ccc2c(Cl)c(C(=O)NCCCn3ccnc3)sc2c1Cl,0.794 µM (active),–
O=C(Nc1ccccc1[N+](=O)[O-])C1C(c2ccccc2)=C1c1ccccc1,2.51 µM (active),–
O=C(Nc1ccc(OC(=O)c2cccnc2)cc1)c1cccnc1,inactive,–
COc1ccc2c(c1)C(=O)N(CCc1ccc(S(=O)(=O)NC(=O)NC3CCCCC3)cc1)C(=O)C2(C)C,inactive,–
CC(C)CNC(=O)CCCc1c[nH]c2ccccc12,2.24 µM (active),–
Fc1ccccc1OCCCCSc1ncccn1,3.98 µM (active),–
CCCCOC1(c2ccccc2)OC(=O)c2ccccc21 (configuration not stated),6.31 µM (active),–
Cc1ccc(S(=O)(=O)N[C@H](C(=O)Oc2ccc3c(C(F)(F)F)cc(=O)oc3c2)c2ccccc2)cc1,20 µM (active),–
Cc1ncc(N=Nc2ccccc2Cl)c(-c2ccccc2)n1,14.1 µM (active),–

Compound,AC50,"activity, negative = inhibition"
COc1ccc(C=O)cc1COc1ccc(C)cc1[N+](=O)[O-],2.24 µM (active),–
COCCNc1cc(-c2ccccc2C)ncn1,15.8 µM (active),–
Cc1ccc(C)c(C(=N)c2ccccc2Cc2ccccc2)c1,1 µM (active),–
CCCS(=O)(=O)N1CCN(CC2CC=CCC2)CC1 (configuration not stated),3.98 µM (active),–
CN(Cc1ccco1)c1ncnc2ccc(-c3ccccc3C#N)cc12,1.26 µM (active),–
C/C(CCC(=O)OC[C@@H]1O[C@H](C#Cc2ccccc2)C=C[C@@H]1Oc1ccc(C)cc1)=N/O[C@@H](C)CN1CCCc2nc(C)c(C)cc21,3.16 µM (active),–
Cc1cc(-c2cc(-c3ccc(Cl)cc3)nc(N)c2C#N)co1,0.282 µM (active),–
COc1ccc2c(c1)C(=O)N(c1ccccc1)C(=O)C2,11.2 µM (active),–
COc1ccc(C(=O)N2CCC3(CCN(Cc4ccc(C#N)cc4)CC3)CC2)cc1,inactive,–
CN1CCN(c2ncc3ncc(=O)n(C[C@H]4CCCO4)c3n2)CC1,inactive,–
COCOc1cc(OC)ccc1C(=O)/C=C\c1ccc2c(c1)OCO2,0.1 µM (active),–
Nc1c2c(nc3ccccc13)CCC[C@H]2O,inactive,–
NCCCCCC(=O)O,inactive,–
CN(C)c1ncc2nc(-c3cc(F)cc(F)c3)c(=O)n(C[C@H]3CCCO3)c2n1,inactive,–
CCc1c(O)nc2sc3ccccc3n2c1=O,inactive,–
Cc1cnc(CNc2nc(-c3ccc(C(=O)N(C)C)cc3)nc3ccccc23)cn1,inactive,–
CCOc1ccc(OCC)c(-c2c(=O)n(OCc3ccccc3C(=O)OC)c3ccccc3[n+]2[O-])c1,4.47 µM (active),–
CCN1CCc2nc(NC(=O)c3ccc4c(c3)OCCO4)sc2C1,15.8 µM (active),–
Cc1cccc(Nc2ccccc2C(=O)OCC(=O)NCc2ccco2)c1C,5.01 µM (active),–
CC[C@](N)(CCC(=O)O)C(=O)O,inactive,–
COc1ccc2c(c1)CCC1[C@@H]2CCC2(C)[C@@H](NCCCCCCN3C(=O)C=CC3=O)CC[C@@H]12 (some centres not stated),inactive,–
COc1ccc(-n2c(=O)c(-c3cccs3)nc3cnc(N4CCN(C)CC4)nc32)cc1,inactive,–
COc1cc(/C=N\Nc2ccc([N+](=O)[O-])cc2)ccc1OCC(=O)Nc1ccc(C)c(C)c1,3.98 µM (active),–
COc1ncc2nc(-c3cc(F)cc(F)c3)c(=O)n(CCC#N)c2n1,inactive,–
CCN(CC)C(=O)CSc1nc2ccc(NC(=O)CSc3nnc(COc4ccccc4C)n3C)cc2s1,2.82 µM (active),–

Compound,AC50,"activity, negative = inhibition"
c1ccc(CN2CC[C@@H](CNc3ncnc4ccccc34)C2)cc1,–,-7.26% [at 11.4 µM]
COc1ccc2[nH]cc(CCNc3ccnc(-c4ccc(N(C)C)cc4)n3)c2c1,6.31 µM (active),–
O=C(c1ccncc1)N1CCC2(CCCN(Cc3ccccc3)C2)CC1,inactive,–
NC(N)=NC(=O)c1nc(Cl)c(N)nc1N,inactive,–
CSc1ccc(CNc2ccc(C)c(C)c2)cc1,0.0316 µM (active),–
O=c1c([N+](=O)[O-])cc(C(F)(F)F)cn1Cc1c(Cl)cccc1Cl,7.08 µM (active),–
O=c1c(-c2cccc(F)c2)nc2cncnc2n1C1CC1,inactive,–
Cc1ccc(-c2ccc(/C=N\NC(=O)c3cc4c(ccc5ccccc54)o3)o2)cc1[N+](=O)[O-],inactive,–
Cn1cccc1C(=O)N1CCC2(CC1)CCN(C(c1ccccc1)c1ccccc1)CC2,inactive,–
O=C(C1CCN(S(=O)(=O)c2cccc3nsnc23)CC1)N1CCN(c2ccccc2F)CC1,22.4 µM (active),–
CCSc1nnc(NC(=O)C(C(F)(F)F)C(F)(F)F)s1,20 µM (active),–
CCNc1ncc2nc(-c3cc(F)cc(F)c3)c(=O)n(CCC#N)c2n1,inactive,–
Cc1ccc(CCNC(=O)C2CC(c3ccccc3[N+](=O)[O-])=NO2)cc1 (configuration not stated),11.2 µM (active),–
COC(=O)[C@@]1(Cc2ccccc2)[C@H]2c3cc(C(=O)N(C)C)n(Cc4c(CO)[nH]cc(C)c4=O)c3C[C@H]2CN1C(=O)c1ccccc1,3.16 µM (active),–
COc1ccc(-n2c(=O)c(CCc3ccccc3)nc3cnc(N4CCN(C)CC4)nc32)cc1,inactive,–
COc1ccc2c(c1)Cc1sc(NC(=O)c3ccco3)nc1-2,14.1 µM (active),–
N[C@@H](Cc1ccc(O)c(O)c1)C(=O)O,inactive,–
CCOc1ccc(NC(=O)C(=O)NCC2CCCN2CC)cc1 (configuration not stated),inactive,–
C[C@H]1/C=C\CC(=O)OC[C@H](C)C(=O)N2CCC[C@@H]2C(=O)OC1,–,-9.53% [at 11.4 µM]
c1ccc(CN(CC2=NCCN2)c2ccccc2)cc1,inactive,–
Cc1nn(C)c(C)c1CNC(=O)c1cnn2c1NC(c1ccccc1)CC2C(F)(F)F (configuration not stated),inactive,–
C[N+](C)(C)CCC(=O)c1cccc2ccccc12,inactive,–
